PubChem BioAssay (NCI)
This is part of a sample that, as a whole, favours compounds with a hit. Of some 83,000 tested, about 20% had one in any assay.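 Step 1: grow cells in 96-well plates. Step 2: add test compound at a single concentration. Step 3: incubate 48 h. Step 4: record percent growth.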 Unmarked numbers belong to inactive results. Calls of active or inactive are those of the source. How the source made its calls: active means growth percent below 10; inactive means the rest.

Assays:
Test in all cases: NCI-60 one-dose screen, 48 h (100 = growth as untreated, 0 = no growth, -100 = all killed)
Details in all cases: 10 µM unless noted
SR leukemia = tested on: SR leukemia
RPMI-8226 leukemia = tested on: RPMI-8226 leukemia
OVCAR-8 ovarian = tested on: OVCAR-8 ovarian
OVCAR-5 ovarian = tested on: OVCAR-5 ovarian
OVCAR-4 ovarian = tested on: OVCAR-4 ovarian
IGROV1 ovarian = tested on: IGROV1 ovarian
OVCAR-3 ovarian = tested on: OVCAR-3 ovarian
HS 578T breast = tested on: HS 578T breast
NCI/ADR-RES ovarian = tested on: NCI/ADR-RES ovarian
SK-OV-3 ovarian = tested on: SK-OV-3 ovarian

SMILES | growth (SR leukemia) | growth (RPMI-8226 leukemia) | growth (OVCAR-8 ovarian) | growth (OVCAR-5 ovarian) | growth (OVCAR-4 ovarian) | growth (IGROV1 ovarian) | growth (OVCAR-3 ovarian) | growth (HS 578T breast) | growth (NCI/ADR-RES ovarian) | growth (SK-OV-3 ovarian)
Cc1ccc(/C=C2\CN(C(=O)OC(C)(C)C)C/C(=C\c3ccc(C)cc3)C2=O)cc1 | -13.1% (active) | -25.8% (active) | 25% | 112% | 65.4% | 69.3% | 7.18% (active) | 59.6% | 76.3% | 
CCOC(=O)c1cnc2ccccc2c1Cl | 109% | 114% | 99.6% | 98.3% | 84.7% | 122% | 106% | 92.9% | 105% | 
Cc1cccc(N2CCN(CC(O)COc3ccc(Cl)cc3)CC2)c1 (stereo not drawn) | 79.7% | 77.6% | 98.8% | 116% | 115% | 92.7% | 111% | 115% | 105% | 
COc1cc(/C=C\c2cc(/C=C\c3ccc(O)c(OC)c3)n(C(=O)COc3ccc(Cl)cc3Cl)n2)ccc1O | 0.0066% (active) | -6.8% (active) | 6.52% (active) | 56.7% | 31.4% | 12.5% | 14% | 10.2% | 21.5% | 
CCc1n(Cc2ccc3ccccc3c2)cc[n+]1Cc1ccc2ccccc2c1 | -28% (active) | -23.1% (active) | -4.85% (active) | 8.92% (active) | 2.44% (active) | -21.7% (active) | -16.3% (active) | 4.38% (active) | 92.5% | 
CC1(C)CC[C@]2(C(=O)O)CC[C@]3(C)C(=CC[C@@H]4[C@@]5(C)C/C(=C/O)C(=O)C(C)(C)[C@@H]5CC[C@]43C)[C@@H]2C1 | 36.3% | 13.2% | 29.3% | 81.4% | 63% | 31.4% | 21% | 74.1% | 38.8% | 
C=C1CC[C@@H]2[C@](C)(COC(C)=O)[C@H](OC(C)=O)CC[C@@]2(C)[C@@H]1CC(Sc1ccccc1)C1=CCOC1=O (stereo partly drawn) | 2.9% (active) | -4.72% (active) | 11.9% | 39.8% | 100% | 25.2% | -84.2% (active) | 54.2% | 10.1% | 
CCOC(=O)c1cc(-c2ccc([N+](=O)[O-])cc2)n(-c2ccc(C(=O)O)c(O)c2)c1C | 67.1% | -3.07% (active) | 38.6% | 114% | 52% |  | 79.6% | 67.8% | 57.5% | 95.6%
CC(=O)OCc1nc(C#N)c(N(C)C)o1 | 92.2% | 99.6% | 94.1% | 86.9% | 100% | 95% | 99.1% | 99.4% | 103% | 
Oc1ccc(CN2CCC(N3CCCCC3)CC2)c2cccnc12 | 19.7% | 19.4% | 25% | 47.2% | 22.7% | 25.4% | 28.8% | 27.6% | 30.8% | 
Cc1ccc(NC(=S)NNC(=S)NNc2ccccc2)cc1C | 56.8% | 78.9% | 98.2% | 105% | 114% | 98.5% | 73.9% | 94.4% |  | 
COc1cc(CNC(=O)CCCC/C=C/C(C)C)ccc1OCc1nnc(Nc2ccc([N+](=O)[O-])cc2)o1 | 64.2% | 52.3% | 25% | 101% | 11.3% | 53.5% | 77.3% | 63.2% | 79.6% | 
CCNc1cc(-c2cccc(OC(F)(F)F)c2)nc2ccc(N3CCCC3)cc12 | 6.47% (active) | -2.09% (active) | 5.54% (active) | 27.9% | 14.5% | 27.1% | -18% (active) | 70.5% | 0.328% (active) | 
N#C/C(=C\c1ccc(-c2ccc(Cl)cc2)o1)C(=O)Nc1ncc(Cc2ccc(Cl)cc2)s1 | 8.8% (active) | 85.2% | 8.41% (active) | 29.7% | -56.9% (active) | 28.3% | -49.8% (active) | 25.6% | 26.2% | 
CC(C)c1ccc(NC(=O)Nc2ccc(NC(=O)CCCC(=O)NOCc3ccccc3)cc2)cc1 | 73.4% | 91.1% | 96.7% | 89.2% | 89.2% | 91.5% | 94% | 85.7% | 99.1% | 
O=C(Nc1cccnc1Nc1ccc(F)cc1)c1cn(Cc2cccc(Oc3ccccc3)c2)nn1 | 23.4% | 78.9% | 81.4% | 115% | 86.5% |  | 71.9% | 69.3% | 37.8% | 
O=C(N/N=C/c1ccc(F)cc1)c1ccc(C(F)(F)F)nc1Nc1cccc(C(F)(F)F)c1 | -30.5% (active) | -49.8% (active) | 9.33% (active) | -7.78% (active) | -6.96% (active) | -19.6% (active) | -7.4% (active) | -5.72% (active) | -22.9% (active) | 
COc1cc2c(c(OC)c1OC)-c1ccc(OC)c(=O)cc1[C@@H](NC(=O)CCl)CC2 | 36.3% | 20.3% | 8.53% (active) | 22.4% | 42.7% | 14.1% | 8.93% (active) | 63.4% | -39.4% (active) | 
OCCOCCN(Cc1ccccn1)Cc1cc(I)cc(I)c1O | 87.8% | 96.9% | 85.7% | 92.5% | 93.9% | 77.9% | 90.2% | 109% | 6.52% (active) | 
Cc1cccc2c1NC(=O)C2(c1ccc(O)cc1)c1ccc(O)cc1 | 89% | 80.9% | 4.88% (active) | 75.9% | -16% (active) | 45.7% | 25.6% | -5.53% (active) | 11% | 
CCN(CC)C(=S)SC(SC(=S)N(CC)CC)C(=O)c1nnn(-c2ccc([N+](=O)[O-])cc2)c1C | 55.3% | 90.8% | 101% | 106% | 104% | 71.2% | 98.4% | 113% | 99.8% | 
CCn1cc(C(=O)N/N=C/c2cccs2)c(=O)c2cc(F)c(N3CCNC(C)C3)c(F)c21 (stereo not drawn) | -4.21% (active) | -36.6% (active) | 43.8% | 67.2% | 76.2% |  | 68.7% | 86% | 67.9% | 
Fc1ccc2[nH]cc(-c3nonc3-c3c[nH]c4ccc(Br)cc34)c2c1 | 15.2% | 29.9% | 27% | 36.8% | 36% |  | 34.3% | 39.5% | 23% | 
COc1cc2c(c(OC)c1OC)C(=O)CC(c1cccc(NC(=O)c3ccc(Br)cc3)c1)O2 (stereo not drawn) | 3.88% (active) | -4.85% (active) | 14.1% | 95.4% | 53.9% | 45.9% | 46.5% | 71% | 8.47% (active) | 
N#Cc1c(-c2cccs2)cc(-c2cccnc2)[nH]c1=O | 95.9% | 98.6% | 97.9% | 96.9% | 118% | 108% | 104% | 102% | 103% | 
N#CC1=C(N)Oc2c(sc3c(Br)cccc23)C1c1ccc(F)cc1 (stereo not drawn) | 5.83% (active) | 16.7% | 25.3% | 30.9% | 56.4% | 26.9% | 9.66% (active) | 42% |  | 
O=C(COc1ccc(-c2nc3ccccc3[nH]2)cc1)N=Nc1c(O)[nH]c2ccc(Cl)cc12 | 11.2% | 57.4% | 11.9% | 104% | 60.7% | 88% | 63.7% | 72.4% | 107% | 
